Screens (PubChem BioAssay)
Rows were chosen to be rich in hits. Some 6.2% of all compounds tested hit in one or more screens of this group.
HCMV antiviral = blocks human cytomegalovirus replication; HFF cells, HCMV-luciferase reporter, 72 h; hits give low values; activity change, negative = inhibition, % at 57.5 µM; hit rate 4.5% among 410,000; in the data active = activity change below about -60%; inconclusive = no clear call, values can overlap the other calls; inactive = above about -39%
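Luciferase read-out from HCMV-luciferase-infected HFFs (MOI 1 PFU/cell) 72 h post infection at 37C; compounds added after 16 h cell attachment; activity normalized between buffer-only basal and Salinomycin (10uM) inhibitor controls.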
MARV entry inh = blocks Marburg virus binding to or entry into cells | Marburg virus pseudotyped entry inhibition, cell reporter | Potency, µM (series often up to 37.8 µM), hits mostly inhibitors | hit rate 1.8% among 300,000; calls by dose curve; tested in HEK293 cells
FMDV inh = foot and mouth disease virus antiviral activity; FMDV antiviral cell-based qHTS; Potency, µM (highest dose often 57.9 µM), usual class: inhibitors; hit rate 1.2% among 410,000; AID 1159524; calls by dose curve; tested in HEK293T cells; also: read-out not given here; nearly all actives have a fitted effect of over 45% in size
LASV entry inh = blocks Lassa virus binding to or entry into cells; Lassa virus pseudotype entry inhibition, cell reporter; Potency, µM (highest dose often 37.9 µM), hits mostly inhibitors; hit rate 1.2% among 300,000; calls by dose curve; tested in HEK293 cells; also: nearly all actives have a fitted effect of over 50% in size
Of the large screens only hits and unclear results are named; the others gave an inactive call; ! = a repeat was not active.

Cc1ccc(C)n1C1C(=O)N(Cc2ccc(Cl)nc2)c2ccccc21 (stereo not given)	none (no result: MARV entry inh, FMDV inh, LASV entry inh)
Cc1oc(-c2ccc(Cl)cc2)nc1CN1CCCC(C(=O)N2CCN(C(=O)c3ccco3)CC2)C1 (stereo not given)	FMDV inh 14µM (no result: LASV entry inh)
C[C@H]1NS(=O)(=O)c2cccc(Cl)c2O[C@@H]1c1ccccc1	none (no result: MARV entry inh, FMDV inh, LASV entry inh)
CCOC(=O)c1c(-c2ccccc2)nc2c(C)cccn12	none
CCc1ccccc1NC(=S)N(CCCN(C)C)Cc1cc2cc3c(cc2[nH]c1=O)OCO3	HCMV antiviral -75, MARV entry inh inconclusive
COc1ccc(CCNC(=O)CSc2cn(CCNC(=O)c3ccc(OC)c(OC)c3)c3ccccc23)cc1OC	MARV entry inh inconclusive
CC(=O)c1ccccc1NC(C(=O)Nc1c(C)cccc1C)C1CCCC1 (stereo not given)	none (no result: MARV entry inh, FMDV inh, LASV entry inh)
CCCCS(=O)(=O)c1oc(-c2cccs2)nc1S(=O)(=O)c1ccc(F)cc1	HCMV antiviral -98, MARV entry inh inconclusive, FMDV inh 32µM, LASV entry inh inconclusive
Nc1cc2nsnc2cc1Br	HCMV antiviral -107.0, MARV entry inh inconclusive, FMDV inh inconclusive
CCC(NC(=O)c1ccc2nc(Cc3ccc(OC)cc3)oc2c1)c1ccncc1 (stereo not given)	HCMV antiviral active, FMDV inh 20µM (no result: MARV entry inh, LASV entry inh)
O=C(Cn1nnc(N2CCOCC2)n1)NN=Cc1ccccc1Cl	none (no result: MARV entry inh, FMDV inh, LASV entry inh)
Cc1nn(Cc2ccccc2Cl)c(C)c1C(=O)Nc1nnc(C2CC2)s1	HCMV antiviral -90, MARV entry inh 0.89µM, LASV entry inh inconclusive
Cc1cnc(CNc2cc(-c3ccccc3CN(C)C)ncn2)cn1	none (no result: HCMV antiviral, MARV entry inh, LASV entry inh)
O=C(Nc1ccc(F)cc1Cl)c1cnc(N2CCOCC2)c2ccccc12	none (no result: MARV entry inh)
Oc1ccc2ccc3[nH]cnc3c2c1	none (no result: MARV entry inh, LASV entry inh)
COc1ccccc1OCC(=O)NCC(c1ccc(Cl)cc1)N1CCCCC1 (stereo not given)	MARV entry inh inconclusive
O=C(NCCc1ccccc1)C1CCN(S(=O)(=O)c2ccccc2)CC1	HCMV antiviral -104, MARV entry inh inconclusive
Cc1nn(-c2cc(N3CCCCCC3)ccc2[N+](=O)[O-])c(=O)c2ccccc12	LASV entry inh inconclusive
FC(F)(F)c1cc(CCN2C(=S)NC[C@@H]2c2ccccc2)cc(C(F)(F)F)c1	none (no result: MARV entry inh, LASV entry inh)
CCOC(=O)c1c(-c2ccc(F)cc2)csc1NC(=O)c1c(-c2ccccc2)noc1C	HCMV antiviral -68, MARV entry inh 3.5µM, LASV entry inh 8.9µM
COc1ccc(N(CC(=O)N2CCN(c3cccc(C)c3)C(C)C2)S(=O)(=O)c2c(C)n[nH]c2C)cc1 (stereo not given)	HCMV antiviral -76.5, MARV entry inh inconclusive, LASV entry inh inconclusive
CCOc1ncccc1C(=O)N1CCN(c2cccc(C)c2C)CC1	HCMV antiviral -96.0, MARV entry inh inconclusive, FMDV inh inconclusive, LASV entry inh inconclusive
CN1CCN2c3ccccc3Cc3ccccc3C2C1 (stereo not given)	HCMV antiviral inconclusive, MARV entry inh 5.6µM, LASV entry inh inconclusive
Cc1ccc(C(=O)N2CCN(c3ccc(NC(=S)NC(=O)c4cccs4)cc3)CC2)cc1	HCMV antiviral -74, MARV entry inh 7.9µM, LASV entry inh inconclusive
COc1cccc(-c2ccc(O)c(CNC(c3ccccc3)c3ccc(Cl)cc3)c2)n1 (stereo not given)	none (no result: HCMV antiviral, MARV entry inh, LASV entry inh)
C=CCNC(=S)N/N=C/c1ccc(-c2cc(Cl)ccc2Cl)o1	HCMV antiviral inconclusive
COc1ccc(C(O)(c2ccccc2OC)C(CN2CCOCC2)c2ccccc2)cc1 (stereo not given)	MARV entry inh 11µM (no result: LASV entry inh)
Cc1nn(-c2ccccc2)c2sc(C(=O)Nc3cccc(O)c3)cc12	LASV entry inh inconclusive
Cc1cnc(CNc2ncnc3ccc(-c4c(C)noc4C)cc23)cn1	none (no result: HCMV antiviral, MARV entry inh, LASV entry inh)
COc1ccc(C(C)C)cc1S(=O)(=O)n1ccnc1C	HCMV antiviral -103
CCCn1c(N)c(C(=O)CSc2nc3ncc(Cl)cc3[nH]2)c(=O)n(C)c1=O	FMDV inh inconclusive (no result: MARV entry inh, LASV entry inh)
O=C(Cc1ccccc1)Nc1cccc(-c2nnc(-c3ccco3)o2)c1	none
Cc1cc(Cl)ccc1OCC(=O)Nc1ccncc1	HCMV antiviral -60 (no result: MARV entry inh, LASV entry inh)
COc1ccc(-c2nc3cnc(N4CCOCC4)nc3n(CCC#N)c2=O)cc1	none (no result: HCMV antiviral, MARV entry inh, LASV entry inh)
CCN1CCN(Cc2ccc(NC(=O)c3cc(NC(=O)c4cc5cccc(OC)c5o4)cc(OC)c3)cc2C(F)(F)F)CC1	HCMV antiviral -102!, FMDV inh 40µM! (no result: MARV entry inh, LASV entry inh)
CCS(=O)(=O)c1ccccc1C(=O)Nc1ccc(-c2nc3ccccc3s2)cc1	none (no result: MARV entry inh)
Cc1ccc2[nH]cc(CCNC(=O)Nc3ccccc3)c2c1	FMDV inh inconclusive, LASV entry inh inconclusive
Cc1c(Br)cc(C(=O)N2CCCC2)c(C)c1C	none
CCc1cc(C(=O)Cc2ccc(F)cc2)c(O)cc1O	HCMV antiviral -77, MARV entry inh inconclusive, LASV entry inh inconclusive
O=C(N/N=C/c1cc(Br)cc(Br)c1O)c1cccc(N2CCCC2=O)c1	HCMV antiviral -99, MARV entry inh inconclusive, LASV entry inh inconclusive
Cc1cccc(-c2nc(CN3CCCC(C(=O)NC4CCCC4)C3)c(C)o2)c1 (stereo not given)	MARV entry inh 15µM
COc1ccc(CCNc2cc(N3CCN(C(=O)c4ccc(C)cc4)CC3)ccc2[N+](=O)[O-])cc1OC	none (no result: HCMV antiviral, FMDV inh)
COc1ccc(OC)c(S(=O)(=O)N2CCC(C(=O)Nc3cccc(C)c3)CC2)c1	HCMV antiviral -61.1 (no result: FMDV inh)
O=C(/C=C/c1ccccc1)NC(NC(=S)Nc1ccc(Cl)cc1)C(Cl)(Cl)Cl (stereo not given)	HCMV antiviral inconclusive, MARV entry inh 4.6µM, LASV entry inh inconclusive
NC(=O)c1ccc(Nc2nc(C(N)COCc3ccccc3)cs2)cc1 (stereo not given)	none (no result: MARV entry inh, LASV entry inh)
CCc1ccc(NC(=O)CCCc2nnc3n(CC(C)C)c(=O)c4sccc4n23)cc1	none (no result: MARV entry inh)
Cc1ccc(NC(=O)Cn2c(-c3ccc(F)cc3)cnc2SCC(=O)Nc2c(C)cccc2C)cc1	HCMV antiviral -78, MARV entry inh inconclusive, LASV entry inh inconclusive
O=C(NCC1COc2ccccc2O1)c1cccc(S(=O)(=O)N2CCN(c3ccccc3)CC2)c1 (stereo not given)	HCMV antiviral -75.7, MARV entry inh inconclusive
CCCc1[nH]nc2c1C(c1ccccc1OCC)C(C#N)=C(N)O2 (stereo not given)	none
C=C(C)CNC(=S)N/N=C/c1ccco1	HCMV antiviral -61, MARV entry inh inconclusive
FC(F)(F)c1cccc(CN2CCC(c3cc(-c4cccs4)n[nH]3)CC2)c1	HCMV antiviral -79, MARV entry inh inconclusive, LASV entry inh inconclusive
Cc1cc(C)cc(NC(=O)COc2ccc(C(=S)N3CCOCC3)cc2)c1	HCMV antiviral -62.1, MARV entry inh inconclusive
COc1ccc(-c2cn[nH]c2-c2ccc(OC)cc2O)cc1	HCMV antiviral -65, LASV entry inh inconclusive
OCCN1CCN(CC/C=C2/c3ccccc3CSc3ccccc32)CC1	none (no result: MARV entry inh, LASV entry inh)
Cc1c(C(C)C)c(=O)n(-c2ccc(S(=O)(=O)N3CCOCC3)cc2)n1C	none
CC(C)(CNC(=O)c1cnn(-c2nccc(-c3cccs3)n2)c1C1CC1)N1CCOCC1	none (no result: HCMV antiviral, MARV entry inh, LASV entry inh)
COc1ccc(/C(N)=N/OC(=O)C2CCC(=O)N2S(=O)(=O)c2ccc(C)cc2)cc1OC (stereo not given)	HCMV antiviral -87
